Assay [1] can be described thus: qHTS assay for small molecules that induce genotoxicity in human embryonic kidney cells expressing luciferase-tagged ATAD5 (AID 651632). Note: nearly all actives have a fitted effect of over 15% in size. Note: potency is the fitted concentration of half-maximal effect. The essentials: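 Genotoxicity read-out via ATAD5-luciferase: HEK293T cells, 16 hr compound incubation at 37C, Amplite detection.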
Background: In qHTS, concentration-response curves come from the screen itself.

The nature of assay [2]: qHTS assay for small molecule agonists of the p53 signaling pathway - cell viability (AID 651633; calls by dose curve;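 note: p53RE-bla HCT reporter cells with a stable beta-lactamase p53 reporter; nearly all actives have a fitted effect of over 30% in size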). The method, boiled down: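 Viability counter-read: CellTiter-Glo luminescence (30 min, room temperature) in the same p53RE-bla plates. These plates had been exposed to compounds for 16 h at 37 C.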
Assay [3] in a line: qHTS assay for small molecules that induce genotoxicity in human embryonic kidney cells expressing luciferase-tagged ATAD5 - cell viability (AID 651634; calls by dose curve; note: nearly all actives have a fitted effect of over 25% in size). The essentials:
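Live-cell protease activity (CellTiter-Fluor, fluorescence) indicates viability. HEK293T cells with luciferase-tagged ATAD5; 15.5 hr compound treatment at 37C.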

The nature of assay [4]: qHTS assay for small molecule disruptors of the mitochondrial membrane potential - cell viability (AID 720634; calls by dose curve;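 note: human HepG2 liver cancer cells; nearly all actives have a fitted effect of over 20% in size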). The method, boiled down: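 Human hepatoma HepG2 cells were treated for 1 hr with test chemicals, then given m-MPI dye and CellTiter-Glo. Cell viability reflects luminescence proportional to cellular ATP.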
A short description of assay [5]: qHTS assay to test for compound auto fluorescence at 590 nm (red) in HepG2 cells (AID 720674). The essentials:
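Red autofluorescence (Ex/Em 540/590 nm, Rose Bengal sodium equivalents) was measured in HepG2 cells, 2,000 per well in MEM plus 10% FBS, plated overnight at 37 C. Readings were taken 1 hr after adding 23 nL compound or DMSO, at 37 C and 5% CO2.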

Assay [6] is described as follows: qHTS assay to test for compound auto fluorescence at 535 nm (green) in HepG2 cells (AID 720675).
Assay [7] is described as follows: qHTS assay to test for compound auto fluorescence at 460 nm (blue) in HEK293 cells (AID 720678). The method, boiled down: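 HEK293, 2,000 cells/well, 10% dialyzed FBS; attach 4-5 hr 37C; pin compound or DMSO; o/n 37C/5% CO2; fluorescence 405/460 nm; triamterene-equivalent units.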
Assay [8] is described as follows: qHTS assay to test for compound auto fluorescence at 590 nm (red) in HEK293 cells (AID 720679). The method, boiled down: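 Intensity at 540nm excitation and 590nm emission is reported as Rose Bengal sodium-equivalent autofluorescence. Measurements followed overnight exposure (37C, 5% CO2) of HEK293 cells, 2,000 per well, to 23 nL compound.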
Assay [9] is described as follows: qHTS assay to test for compound auto fluorescence at 535 nm (green) in HEK293 cells (AID 720680).
Assay [10] can be described thus: qHTS assay to test for compound auto fluorescence at 460 nm (blue) in HEK293 cell free culture (AID 720681). The essentials:
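Blue fluorescence (Ex 405/Em 460 nm, triamterene-equivalent) was read immediately after pin transfer of compound or DMSO into medium (DMEM, 10% FBS) without cells.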

A short description of assay [11]: qHTS assay to test for compound auto fluorescence at 535 nm (green) in HEK293 cell free culture (AID 720682). The essentials: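 Measurement is a direct plate read of green fluorescence (485 nm in, 535 nm out) after compound addition to serum-supplemented DMEM lacking cells, with fluorescein used to express intensities.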
Assay [12] in a line: qHTS assay to test for compound auto fluorescence at 590 nm (red) in HEK293 cell free culture (AID 720683). The essentials: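 Red-channel autofluorescence of compounds in culture medium (DMEM, 10% FBS), no cells, measured at 540/590 nm. Rose Bengal sodium is the reference fluorophore for equivalence.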
A short description of assay [13]: qHTS assay to test for compound auto fluorescence at 590 nm (red) in HepG2 cell free culture (AID 720684). The method, boiled down:
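Steps: dispense MEM/10% FBS medium, no cells; pin compound or DMSO vehicle; read red channel, Ex/Em 540/590 nm. Output given as Rose Bengal sodium equivalents.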

Assay [14] in a line: qHTS assay to test for compound auto fluorescence at 460 nm (blue) in HepG2 cell free culture (AID 720685). The essentials:
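Compound (23 nL) or DMSO pinned into cell-free MEM with 10% FBS; blue fluorescence read at 405/460 nm excitation/emission, expressed as auto-fluorescence equivalency to triamterene.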

Assay [15] can be described thus: qHTS assay to test for compound auto fluorescence at 535 nm (green) in HepG2 cell free culture (AID 720686).
Assay [16] in a line: qHTS assay to test for compound auto fluorescence at 460 nm (blue) in HepG2 cells (AID 720687). The method, boiled down: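 Blue-channel autofluorescence (Ex/Em 405/460 nm, triamterene-equivalent) was measured after 1 hr compound exposure at 37 C, 5% CO2. Cells were HepG2, plated overnight at 37 C in MEM plus 10% FBS.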
Assay [17] concerns the target Glucocorticoid receptor (Homo sapiens) (UniProt P04150). Nature of the assay: qHTS assay to identify small molecule agonists of the glucocorticoid receptor (GR) signaling pathway (AID 720691; active = well fitted activation curve with a large enough effect in the signal ratio in the repeat runs, not every such curve was filed as active; the % refers to the signal ratio). To be noted: GR-bla HeLa, beta-lactamase reporter ratio, 18 h; activation: at 62.4 µM (top of the series) unless noted. The method, boiled down:
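Beta-lactamase reporter activity, read as fluorescence intensity, was measured in GR-bla HeLa cells exposed to compounds for 18 h at 37 C and then loaded with LiveBLAzer B/G FRET substrate for 2 h at room temperature.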

For assay [18] the target is unchanged. Nature of the assay: qHTS assay to identify small molecule antagonists of the glucocorticoid receptor (GR) signaling pathway (AID 720692; active = well fitted inhibition curve with a large enough effect in the signal ratio in the repeat runs, not every such curve was filed as active; the % refers to the signal ratio). The method, boiled down:
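Fluorescence from cleaved LiveBLAzer B/G FRET substrate reports GRE-driven beta-lactamase in HeLa cells; compounds are tested against 5 nM dexamethasone (final) over 18 h at 37 C, substrate incubation 2 h at room temperature.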

Assay [19] is described as follows: qHTS assay for small molecule disruptors of the mitochondrial membrane potential (AID 720635). Note: potency is the fitted concentration of half-maximal effect. The essentials: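 Mitochondrial membrane potential tracked with Mito-MPS dye, red aggregates (ex 540/em 590 nm) against green monomers (ex 490/em 535 nm). Compound treatment 1 hr at 37C, dye 30 min in HepG2.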

A number with no mark means an inactive call. Results filed as inconclusive are left out. Calls of active or inactive are those of the source. Unless noted, calls come from the whole dose curve; as a rule, active = well fitted curve in the direction sought with a large enough effect in the repeat runs; inconclusive = weak or mixed curves; inactive = no such curve, though single readings can be large; an effect the other way counts as inactive or inconclusive.
% is set by controls: 0 for no effect and ±100 for the full control effect.

Sequence of Glucocorticoid receptor (Homo sapiens) (P04150 whole entry, looked up): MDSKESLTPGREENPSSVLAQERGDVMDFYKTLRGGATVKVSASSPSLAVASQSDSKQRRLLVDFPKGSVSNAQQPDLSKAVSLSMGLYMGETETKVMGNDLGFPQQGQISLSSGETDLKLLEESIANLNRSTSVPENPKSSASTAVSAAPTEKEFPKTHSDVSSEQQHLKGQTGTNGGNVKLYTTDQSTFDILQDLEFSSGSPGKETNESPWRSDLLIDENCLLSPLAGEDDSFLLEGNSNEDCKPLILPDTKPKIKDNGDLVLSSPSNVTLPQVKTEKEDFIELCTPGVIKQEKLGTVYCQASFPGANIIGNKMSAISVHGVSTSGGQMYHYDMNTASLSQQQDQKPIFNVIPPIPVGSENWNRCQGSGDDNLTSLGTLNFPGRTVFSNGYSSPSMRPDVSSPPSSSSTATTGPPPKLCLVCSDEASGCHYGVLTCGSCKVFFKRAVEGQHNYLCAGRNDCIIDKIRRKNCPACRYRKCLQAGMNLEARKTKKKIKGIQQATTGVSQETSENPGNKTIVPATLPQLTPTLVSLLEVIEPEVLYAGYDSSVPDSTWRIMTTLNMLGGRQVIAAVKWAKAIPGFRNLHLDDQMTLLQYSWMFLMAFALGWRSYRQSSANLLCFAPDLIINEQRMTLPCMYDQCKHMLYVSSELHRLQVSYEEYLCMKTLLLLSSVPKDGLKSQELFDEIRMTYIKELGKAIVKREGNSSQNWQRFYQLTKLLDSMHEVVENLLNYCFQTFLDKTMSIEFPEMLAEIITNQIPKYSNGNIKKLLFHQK

Regarding `CN(C)CCN(Cc1ccc(Cl)cc1)c1ccccn1`, the Potency entry in [1], in [2], in [3], in [4], in [17] and in assay [18] was “inactive” throughout. The fluorescence, relative to Rose Bengal in [5] is 0.0058% [at 18.6 µM]. Besides, the results for the fluorescence, % of fluorescein control in assay [6] and in [15] were 0.0171% [at 18.6 µM] and -0.14% [at 18.6 µM], respectively. For the same molecule, in [7], the fluorescence, % of triamterene was 0.037% [at 18.6 µM]. In addition, the fluorescence, % of fluorescent control in assay [8] was -0.0077% [at 18.6 µM]; in [10], -0.0429% [at 18.6 µM]; in assay [12], -0.237% [at 18.6 µM]; in [14], 0.027% [at 18.6 µM]; in assay [16], -0.0264% [at 18.6 µM]. In addition, in assay [9], the fluorescence, % of fluorescein is 0.0009% [at 18.6 µM]. Besides, the activity change in [11] was 2e-05% [at 18.6 µM]. Besides, the fluorescence, % of Rose Bengal in [13] was 0.0021% [at 18.6 µM].

`CCOC(=O)NCCOc1ccc(Oc2ccccc2)cc1`: the Potency result in assay [1], in [2], in assay [3], in assay [6], in assay [8] and in assay [12] was “inactive” throughout. In addition, the Potency entry in [13] and in assay [15] was “inactive” throughout. Moreover, the Potency in assay [19] is 27.3 µM (active). Moreover, the outcome in [7], in assay [9], in assay [10], in assay [11] and in [16] was inactive.

In the case of `CCCOC(C(=O)OC1CCN(C)CC1)(c1ccccc1)c1ccccc1`, the Potency result in [1], in [2], in [3], in [4], in assay [5] and in assay [6] was “inactive” in each case. In addition, the Potency result in assay [8], in assay [12], in assay [13], in assay [17] and in assay [18] was “inactive” throughout. The result in assay [7], in assay [9], in [10], in [11], in assay [14] and in [16] was inactive.

Turning to `CC(C)(C)Cl`, the Potency result in [1], in [3], in assay [4], in [19], in [5] and in assay [6] was “inactive” each time. Besides, the Potency result in assay [8], in assay [12], in assay [13] and in [15] was “inactive” each time. The molecule was classed as inactive in assay [7], in assay [9], in assay [10], in assay [11], in assay [14] and in assay [16].

Turning to `CCc1cc(C2=C(C(=O)O)N(c3ccccc3C(F)(F)F)S(=O)(=O)c3ccccc32)cc2c1OCO2`, the Potency entry in [1], in assay [2], in [6], in assay [8], in assay [12] and in assay [13] was “inactive” each time. The Potency entry in assay [15] and in assay [17] was “inactive” each time. In addition, in [19], the Potency was 48 µM (active). Also, the result in assay [7], in [9], in assay [10], in assay [11], in [14] and in [16] was inactive.

`Cc1c(N)cccc1[N+](=O)[O-]`: the Potency result in assay [1], in assay [2], in assay [4], in [19], in assay [5] and in assay [6] was “inactive” each time. The Potency result in assay [8], in assay [13], in [15] and in assay [17] was “inactive” each time. For the same molecule, the result in assay [7], in assay [9], in assay [10], in [11], in [14] and in assay [16] was inactive.

In the case of `CCOC(=O)C(F)(F)F`, the Potency result in [1], in [2], in [3], in assay [4], in assay [6] and in assay [8] was “inactive” in each case. The Potency entry in [12], in [13], in assay [15], in assay [17] and in assay [18] was “inactive” throughout. For the same molecule, the call in [7], in [9], in [10], in assay [11], in assay [14] and in assay [16] was inactive.

With `CC(C)Nc1ccc(NC(C)C)c2c1C(=O)c1ccccc1C2=O`, the Potency entry in assay [1], in [2], in assay [5], in assay [6], in assay [8] and in [12] was “inactive” in each case. For the same molecule, the Potency result in assay [13], in assay [15], in [17] and in assay [18] was “inactive” each time. Besides, in assay [19], the Potency is 11.3 µM (active). The result in assay [7], in assay [9], in assay [10], in [11], in assay [14] and in [16] was inactive.

In the case of `O=C(O)C1(C(=O)Nc2ccc(Cl)cc2Cl)CC1`, the values for the Potency in assay [1] and in assay [19] were 1.93 µM (active) and 8.63 µM (active), respectively. In addition, the Potency result in assay [2], in assay [3], in assay [5], in assay [6], in assay [13] and in assay [15] was “inactive” each time. In addition, the molecule was called inactive in [7], in assay [9], in assay [10], in [11], in assay [14] and in assay [16].

On to `OC(CN1CCC(Cc2ccc(F)cc2)CC1)c1ccc(Cl)cc1` (configuration not stated), for which the Potency result in [1], in assay [2], in assay [3], in assay [4], in [6] and in assay [8] was “inactive” each time. The Potency result in assay [12], in assay [13], in assay [15], in [17] and in assay [18] was “inactive” throughout. Further, the molecule was called inactive in assay [7], in assay [9], in [10], in [11] and in assay [16].

On to `CN1CCC(N(Cc2cccs2)c2ccccc2)CC1`, for which the Potency result in assay [1], in assay [2], in assay [3], in assay [4], in [5] and in assay [6] was “inactive” each time. Also, the Potency result in [8], in assay [13], in [15] and in [17] was “inactive” each time. Besides, the molecule was classed as inactive in [7], in assay [9], in [10], in assay [11] and in assay [16].

For the molecule `O=C(O)c1ccc(S(=O)(=O)O)cc1C(=O)O`, the Potency entry in assay [1], in assay [2], in assay [3], in [4], in assay [6] and in assay [8] was “inactive” throughout. In addition, the Potency entry in assay [12], in assay [13] and in assay [15] was “inactive” in each case. The molecule was classed as inactive in assay [7], in [9], in assay [10], in assay [11], in assay [14] and in assay [16].

`O=C(O)C(S)C(S)C(=O)O` (configuration not stated): the Potency entry in assay [1], in assay [3], in [4], in assay [19], in assay [5] and in [6] was “inactive” throughout. Also, the Potency entry in assay [8], in [12], in assay [13] and in [15] was “inactive” each time. Further, the result in [7], in [9], in assay [10], in assay [11], in assay [14] and in assay [16] was inactive.

As to `CC(C)(CO)[N+](=O)[O-]`, the Potency result in assay [1], in [2], in assay [3], in assay [4], in [5] and in assay [6] was “inactive” in each case. Besides, the Potency result in assay [13], in [15], in assay [17] and in [18] was “inactive” in each case. Also, the result in assay [7], in assay [9], in assay [10], in [11], in assay [14] and in assay [16] was inactive.
